Experimental data published in PubChem BioAssay AID1159580 (chemical genetic matrix, 2015).
Among all 5,500 compounds or so, about 2,000 (36%) were called active. Inconclusive results (about 18%) are left out. Cut-off read from the data, not from the text of the source: active = normalized growth mostly below about 0.91 (no sharp cut-off); inconclusive = no clear call, values can overlap the other calls; inactive = mostly above about 0.92. The list shows a part of the results.

Experiment: chemical genetic growth profiling, strain panel (AID 1159580);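 note: tested at 20 µM; growth read once vehicle control cultures reached saturation at 30 °C; 1 = growth at the plate median or of vehicle wells; lower values mean less growth of the strain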
Details: growth OD

Measured: normalized growth

CCN1C[C@]2(C)CC[C@H](OC)[C@]34C2[C@H](O)[C@]2(OCO[C@@]25C[C@H](OC)[C@H]2C[C@]3(O)C5[C@H]2O)C14
inactive: S. cerevisiae deletion strains, locus YAL013W, strain DEP1, hits give low values 0.998 | S. cerevisiae deletion strains, locus YBR021W, strain FUR4, hits give low values 1.01 | S. cerevisiae deletion strains, locus YBR229C, strain ROT2, hits give low values 1.01 | S. cerevisiae deletion strains, locus YCL029C, strain bik1, hits give low values 1.01 | S. cerevisiae deletion strains, locus YDL035C, strain GPR1, hits give low values 1.03 | S. cerevisiae deletion strains, locus YDL074C, strain BRE1, hits give low values 1.04 | S. cerevisiae deletion strains, locus YDL101C, strain DUN1, hits give low values 1.01 | S. cerevisiae deletion strains, locus YDL134C, strain PPH21, hits give low values 1.01 | S. cerevisiae deletion strains, locus YDL185W, strain tfp1, hits give low values 1 | S. cerevisiae deletion strains, locus YDL192W, strain arf1, hits give low values 1.01 | S. cerevisiae deletion strains, locus YDR101C, strain arx1, hits give low values 0.995 | S. cerevisiae deletion strains, locus YDR150W, strain NUM1, hits give low values 0.988 | S. cerevisiae deletion strains, locus YDR162C, strain NBP2, hits give low values 0.992 | S. cerevisiae deletion strains, locus YDR318W, strain mcm21, hits give low values 1.01 | S. cerevisiae deletion strains, locus YDR388W, hits give low values 1.01 | S. cerevisiae deletion strains, locus YDR502C, strain sam2, hits give low values 0.998 | S. cerevisiae deletion strains, locus YEL061C, strain CIN8, hits give low values 0.994 | S. cerevisiae deletion strains, locus YER110C, hits give low values 1.01 | S. cerevisiae deletion strains, locus YER155C, strain BEM2, hits give low values 0.981 | S. cerevisiae deletion strains, locus YER167W, strain BCK2, hits give low values 1 | S. cerevisiae deletion strains, locus YGL078C, strain dbp3, hits give low values 0.998 | S. cerevisiae deletion strains, locus YGL086W, strain mad1, hits give low values 1 | S. cerevisiae deletion strains, locus YGL248W, strain PDE1, hits give low values 1 | S. cerevisiae deletion strains, locus YGR078C, strain PAC10, hits give low values 1.03 | S. cerevisiae deletion strains, locus YGR135W, strain pre9, hits give low values 1.01 | S. cerevisiae deletion strains, locus YGR229C, strain SMI1, hits give low values 0.999 | S. cerevisiae deletion strains, locus YGR252W, strain gcn5, hits give low values 1.02 | S. cerevisiae deletion strains, locus YHR030C, strain SLT2, hits give low values 0.999 | S. cerevisiae deletion strains, locus YHR079C, strain IRE1 (second series), hits give low values 1.01 | S. cerevisiae deletion strains, locus YHR094C, strain hxt1, hits give low values 1 | S. cerevisiae deletion strains, locus YHR129C, strain ARP1, hits give low values 1 | S. cerevisiae deletion strains, locus YHR200W, strain rpn10, hits give low values 1 | S. cerevisiae deletion strains, locus YIL066C, strain RNR3, hits give low values 1 | S. cerevisiae deletion strains, locus YIL073C, strain SPO22, hits give low values 1 | S. cerevisiae deletion strains, locus YIL125W, strain kgd1, hits give low values 1 | S. cerevisiae deletion strains, locus YIR030C, strain dcg1, hits give low values 1 | S. cerevisiae deletion strains, locus YJL095W, strain BCK1, hits give low values 1.04 | S. cerevisiae deletion strains, locus YJL134W, strain LCB3, hits give low values 0.999 | S. cerevisiae deletion strains, locus YJL168C, strain set2, hits give low values 1.01 | S. cerevisiae deletion strains, locus YJL187C, strain SWE1 (second series), hits give low values 1.01 | S. cerevisiae deletion strains, locus YJR043C, strain POL32, hits give low values 1.01 | S. cerevisiae deletion strains, locus YJR075W, strain HOC1, hits give low values 1 | S. cerevisiae deletion strains, locus YKL009W, strain mrt4, hits give low values 1.02 | S. cerevisiae deletion strains, locus YKL068W, hits give low values 0.991 | S. cerevisiae deletion strains, locus YKL085W, strain MDH1 (second series), hits give low values 0.999 | S. cerevisiae deletion strains, locus YKL085W, strain MDH1, hits give low values 0.999 | S. cerevisiae deletion strains, locus YKL190W, strain CNB1, hits give low values 0.967 | S. cerevisiae deletion strains, locus YKR001C, strain vps1, hits give low values 1.01 | S. cerevisiae deletion strains, locus YLR039C, strain RIC1, hits give low values 1.03 | S. cerevisiae deletion strains, locus YLR058C, strain SHM2, hits give low values 1.01 | S. cerevisiae deletion strains, locus YLR102C, strain apc9, hits give low values 1 | S. cerevisiae deletion strains, locus YLR262C, strain YPT6, hits give low values 1.03 | S. cerevisiae deletion strains, locus YLR268W, strain sec22, hits give low values 1.02 | S. cerevisiae deletion strains, locus YLR330W, strain CHS5, hits give low values 1.01 | S. cerevisiae deletion strains, locus YLR342W, strain FKS1 (second series), hits give low values 1.03 | S. cerevisiae deletion strains, locus YLR371W, strain rom2, hits give low values 1 | S. cerevisiae deletion strains, locus YLR418C, strain cdc73, hits give low values 1.04 | S. cerevisiae deletion strains, locus YML016C, strain PPZ1, hits give low values 1 | S. cerevisiae deletion strains, locus YML032C, strain rad52, hits give low values 1 | S. cerevisiae deletion strains, locus YML124C, strain tub3, hits give low values 1 | S. cerevisiae deletion strains, locus YMR078C, strain ctf18, hits give low values 1.01 | S. cerevisiae deletion strains, locus YMR223W, strain ubp8, hits give low values 0.998 | S. cerevisiae deletion strains, locus YMR263W, strain SAP30, hits give low values 0.998 | S. cerevisiae deletion strains, locus YMR307W, strain GAS1, hits give low values 1.07 | S. cerevisiae deletion strains, locus YNL067W, strain RPL9B, hits give low values 0.995 | S. cerevisiae deletion strains, locus YNL128W, strain TEP1, hits give low values 1 | S. cerevisiae deletion strains, locus YNL153C, strain GIM3, hits give low values 1 | S. cerevisiae deletion strains, locus YNL233W, strain BNI4, hits give low values 1.01 | S. cerevisiae deletion strains, locus YNL250W, strain rad50, hits give low values 0.999 | S. cerevisiae deletion strains, locus YNL271C, strain bni1, hits give low values 1.01 | S. cerevisiae deletion strains, locus YNL298W, strain CLA4, hits give low values 1 | S. cerevisiae deletion strains, locus YNL307C, strain MCK1, hits give low values 1.02 | S. cerevisiae deletion strains, locus YNL322C, strain KRE1, hits give low values 1 | S. cerevisiae deletion strains, locus YNR052C, strain pop2, hits give low values 1.01 | S. cerevisiae deletion strains, locus YOL006C, strain TOP1, hits give low values 1.02 | S. cerevisiae deletion strains, locus YOL012C, strain htz1 1.33 | S. cerevisiae deletion strains, locus YOL147C, strain pex11, hits give low values 1.01 | S. cerevisiae deletion strains, locus YOR061W, strain CKA2, hits give low values 1.01 | S. cerevisiae deletion strains, locus YOR069W, strain VPS5, hits give low values 1 | S. cerevisiae deletion strains, locus YOR136W, strain idh2, hits give low values 1.01 | S. cerevisiae deletion strains, locus YOR144C, strain elg1, hits give low values 1.01 | S. cerevisiae deletion strains, locus YOR184W, strain ser1, hits give low values 1.03 | S. cerevisiae deletion strains, locus YOR316C, strain cot1, hits give low values 1 | S. cerevisiae deletion strains, locus YPL055C, strain LGE1, hits give low values 0.987 | S. cerevisiae deletion strains, locus YPL241C, strain CIN2, hits give low values 0.998 | S. cerevisiae deletion strains, locus YPR119W, strain clb2, hits give low values 1 | S. cerevisiae deletion strains, locus YPR141C, strain kar3, hits give low values 1 | S. cerevisiae deletion strains, locus YPR163C, strain tif3, hits give low values 1.02 | S. cerevisiae deletion strains, locus YPR167C, strain met16, hits give low values 1.01 | S. cerevisiae deletion strains, strain wtn01, hits give low values 1 | S. cerevisiae strains, strain wild type, hits give low values 0.987
